Where “and” joins values, the source holds several entries; their conditions need not be identical. Equal entries are not always repeated. More than one record can exist for a structure, and the calls need not agree. Calls of active or inactive are those of the source. How the source made its calls: active means hit-call score of the fitted dose curve at least 0.9, where 1 is the maximum; inactive means score below 0.9.
Columns and labels:
[1] = read-out: Urokinase-type plasminogen activator receptor (uPAR), PLAUR (gene 5329); test: BSK_4H_uPAR: BioMAP Diversity Plus: 4H Assay for Urokinase-type plasminogen activator receptor (uPAR) Biomarker Activity (AID 2283030); details: primary human endothelial cells (HUVEC); actives raise or lower the signal
Method in brief: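 Primary human umbilical vein endothelial cells were exposed to chemical for 24 h before cell-surface uPAR was quantified by ELISA. Activity was fitted bidirectionally against the DMSO negative control baseline.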

[2] = read-out: Vascular endothelial growth factor receptor 2 (Homo sapiens) (UniProt P35968); test: BSK_4H_VEGFRII: BioMAP Diversity Plus: 4H Assay for Vascular endothelial growth factor receptor 2 (VEGFR2) Biomarker Activity (AID 2283031); details: primary human endothelial cells (HUVEC); actives raise or lower the signal
Method in brief: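 Primary human umbilical vein endothelial cells in the BioMAP 4H system were dosed with test chemical, and 24 h later VEGFRII was measured by ELISA. Activity was fitted bidirectionally against DMSO as negative control and baseline.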

[3] = read-out: Human Leukocyte Antigen - DR isotype (HLADR), HLA-DRA (gene 3122); test: BSK_BE3C_HLADR: BioMAP Diversity Plus: BE3C Assay for Human Leukocyte Antigen - DR isotype (HLADR) Biomarker Activity (AID 2283032); details: primary human bronchial epithelial cells; actives raise or lower the signal
Method in brief: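 Human primary bronchial epithelial cells in the BE3C system were exposed to chemicals for 24 h, after which HLA-DR levels were quantified by ELISA. Activity was fitted bidirectionally, gain or loss of signal, against DMSO as negative control and baseline.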

[4] = read-out: Vascular cell adhesion molecule 1 (VCAM1), VCAM1 (gene 7412); test: BSK_4H_VCAM1: BioMAP Diversity Plus: 4H Assay for Vascular cell adhesion molecule 1 (VCAM1) Biomarker Activity (AID 2283033); details: primary human endothelial cells (HUVEC); actives raise or lower the signal
Method in brief: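 Primary human umbilical vein endothelial cells were exposed to chemicals for 24 h, after which VCAM-1 was quantified by ELISA. Responses were fitted bidirectionally against DMSO as negative control and activity baseline.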

[5] = read-out: Interferon-gamma inducible Protein 10 (IP10), CXCL10 (gene 3627); test: BSK_BE3C_IP10: BioMAP Diversity Plus: BE3C Assay for Interferon-gamma inducible Protein 10 (IP10) Biomarker Activity (AID 2283034); details: primary human bronchial epithelial cells; actives raise or lower the signal
Method in brief: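 Human primary bronchial epithelial cells were exposed to chemicals for 24 hours, after which IP-10 levels were measured by ELISA. Data were fitted bidirectionally against DMSO, which served as the negative control and activity baseline.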

[6] = read-out: Transforming growth factor beta 1 (TGFb1), TGFB1 (gene 7040); test: BSK_BE3C_TGFb1: BioMAP Diversity Plus: BE3C Assay for Transforming growth factor beta 1 (TGFb1) Biomarker Activity (AID 2283036); details: primary human bronchial epithelial cells; actives raise or lower the signal
Method in brief: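 Human primary bronchial epithelial cells (BE3C system) were dosed with chemical and TGF-b1 levels measured by ELISA at 24 h. Activity was fitted bidirectionally relative to DMSO negative control as baseline.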

[7] = read-out: Plasminogen activator inhibitor-1 (PAI1), SERPINE1 (gene 5054); test: BSK_BE3C_PAI1: BioMAP Diversity Plus: BE3C Assay for Plasminogen activator inhibitor-1 (PAI1) Biomarker Activity (AID 2283037); details: primary human bronchial epithelial cells; actives raise or lower the signal
Method in brief: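 Human primary bronchial epithelial cells were exposed to chemical for 24 h, then PAI-1 was quantified by ELISA. Activity was fitted bidirectionally relative to the DMSO negative control baseline.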

[8] = read-out: urokinase plasminogen activator (uPA), PLAU (gene 5328); test: BSK_BE3C_uPA: BioMAP Diversity Plus: BE3C Assay for urokinase plasminogen activator (uPA) Biomarker Activity (AID 2283038); details: primary human bronchial epithelial cells; actives raise or lower the signal;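 further: uPA protein level quantified by ELISA in cell cultures; uPA read one day after compound addition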
Method in brief: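 Human primary bronchial epithelial cells were exposed to chemical for 24 h, then uPA levels were measured by ELISA. Responses were fitted bidirectionally against DMSO as negative control and baseline. Parallel SRB staining of total protein gauged overt cytotoxicity.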

[9] = read-out: Urokinase-type plasminogen activator receptor (uPAR), PLAUR (gene 5329); test: BSK_BE3C_uPAR: BioMAP Diversity Plus: BE3C Assay for Urokinase-type plasminogen activator receptor (uPAR) Biomarker Activity (AID 2283039); details: primary human bronchial epithelial cells; actives raise or lower the signal;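 further: cells exposed to compound for one day before measurement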
Method in brief: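 Primary human bronchial epithelial cells were dosed with chemical and harvested 24 h later; uPAR was quantified by ELISA. Activity was fitted bidirectionally against DMSO as negative control and baseline.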

[10] = read-out: Interleukin-6 (IL6), IL6 (gene 3569); test: BSK_CASM3C_IL6: BioMAP Diversity Plus: CASM3C Assay for Interleukin-6 (IL6) Biomarker Activity for (AID 2283040); details: primary human coronary artery smooth muscle cells; actives raise or lower the signal
[11] = read-out: Tissue plasminogen activator (tPA), PLAT (gene 5327); test: BSK_BE3C_tPA: BioMAP Diversity Plus: BE3C Assay for Tissue plasminogen activator (tPA) Biomarker Activity (AID 2283041); details: primary human bronchial epithelial cells; actives raise or lower the signal;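 further: tPA level quantified by ELISA one day after compound addition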
Method in brief: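 Human primary bronchial epithelial cells were dosed with chemical and tPA biomarker levels measured by ELISA 24 hours later. Activity was fitted bidirectionally against DMSO as negative control and baseline.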

[12] = read-out: Interleukin-8 (IL8), CXCL8 (gene 3576); test: BSK_CASM3C_IL8: BioMAP Diversity Plus: CASM3C Assay for Interleukin-8 (IL8) Biomarker Activity (AID 2283042); details: primary human coronary artery smooth muscle cells; actives raise or lower the signal;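 further: IL-8 protein level quantified by ELISA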
[13] = read-out: Human Leukocyte Antigen - DR isotype (HLADR), HLA-DRA (gene 3122); test: BSK_CASM3C_HLADR: BioMAP Diversity Plus: CASM3C Assay for Human Leukocyte Antigen - DR isotype (HLADR) Biomarker Activity (AID 2283043); details: primary human coronary artery smooth muscle cells; actives raise or lower the signal;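 further: cell-surface HLA-DR protein level quantified by ELISA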
[14] = read-out: Macrophage colony-stimulating factor (MCSF), CSF1 (gene 1435); test: BSK_CASM3C_MCSF: BioMAP Diversity Plus: CASM3C Assay for Macrophage colony-stimulating factor (MCSF) Biomarker Activity (AID 2283044); details: primary human coronary artery smooth muscle cells; actives raise or lower the signal;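 further: M-CSF protein amount quantified by ELISA after 24 h exposure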
[15] = read-out: Low-density lipoprotein receptor (LDLR), LDLR (gene 3949); test: BSK_CASM3C_LDLR: BioMAP Diversity Plus: CASM3C Assay for Low-density lipoprotein receptor (LDLR) Biomarker Activity (AID 2283045); details: primary human coronary artery smooth muscle cells; actives raise or lower the signal;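 further: LDLR protein level on the cell surface quantified by ELISA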
[16] = read-out: Monocyte Chemoattractant Protein-1 (MCP1), CCL2 (gene 6347); test: BSK_CASM3C_MCP1: BioMAP Diversity Plus: CASM3C Assay for Monocyte Chemoattractant Protein-1 (MCP1) Biomarker Activity (AID 2283046); details: primary human coronary artery smooth muscle cells; actives raise or lower the signal;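 further: MCP-1 level quantified by ELISA 24 h after dosing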
[17] = BSK_CASM3C_Proliferation: Cell Proliferation Assessment in the BioMAP Diversity Plus: CASM3C Assay (AID 2283047); details: primary human coronary artery smooth muscle cells;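 further: sulforhodamine B total protein stain as relative cell number at 560 nm; sub-confluent cells exposed 48 h before staining; fitted both ways against DMSO so gain or loss of cell number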
[18] = read-out: Monokine induced gamma interferon (MIG), CXCL9 (gene 4283); test: BSK_CASM3C_MIG: BioMAP Diversity Plus: CASM3C Assay for Monokine induced gamma interferon (MIG) Biomarker Activity (AID 2283048); details: primary human coronary artery smooth muscle cells; actives raise or lower the signal
[19] = read-out: serum amyloid A (SAA), SAA1 (gene 6288); test: BSK_CASM3C_SAA: BioMAP Diversity Plus: CASM3C Assay for serum amyloid A (SAA) Biomarker Activity (AID 2283049); details: primary human coronary artery smooth muscle cells; actives raise or lower the signal;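 further: SAA protein level quantified by ELISA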

Measured: AC50

CO[Si](OC)(c1ccccc1)c1ccccc1
active: [5] 26.6 µM | [10] 31.5 µM | [13] 39.1 µM | [14] 33.2 µM | [15] 30.8 µM | [16] 36.7 µM | [17] 34.2 µM | [19] 30.9 µM
inactive: all other assays above

FC1CC(F)(F)C(F)(F)C1(F)F (stereo unspecified)
not listed: [6]
inactive: all other assays above

C=CC(F)(F)C(F)(F)C(F)(F)C(F)(F)C(F)(F)C(F)(F)C(F)(F)C(F)(F)C=C
not listed: [6]
inactive: all other assays above

FC(F)(Br)C(F)(F)C(F)(F)C(F)(F)C(F)(F)C(F)(F)Br
not listed: [6]
inactive: all other assays above

COC(=O)CCC(F)(F)C(F)(F)C(F)(F)C(F)(F)F
not listed: [6]
inactive: all other assays above

CCCCCCOC(=O)c1ccccc1O
active: [1] 38.5 µM and 44.3 µM | [4] 43.2 µM and 42.5 µM | [17] 33.5 µM and 24.5 µM
not listed: [6]
inactive: all other assays above

CCO[Si](CCC(F)(F)C(F)(F)C(F)(F)C(F)(F)C(F)(F)C(F)(F)F)(OCC)OCC
not listed: [6]
inactive: all other assays above

OCC(F)(F)C(F)(F)C(F)(F)C(F)F
active: [15] 0.292 µM
inactive: [1] | [2] | [3] | [4] | [5] | [7] | [8] | [9] | [10] | [11] | [12] | [13] | [14] | [15] | [16] | [17] | [18] | [19]

Source: PubChem BioAssay (EPA / NIEHS)
